This is one part of the list. Unmarked numbers belong to inactive results.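 Rule for the calls: active = mean inhibition across replicates above a set limit taken from the earlier primary screen (cut at about 11% in these data); inactive = the rest.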

Sequence of RNA-editing ligase 1, mitochondrial (Trypanosoma brucei brucei) (P86926 whole entry, looked up): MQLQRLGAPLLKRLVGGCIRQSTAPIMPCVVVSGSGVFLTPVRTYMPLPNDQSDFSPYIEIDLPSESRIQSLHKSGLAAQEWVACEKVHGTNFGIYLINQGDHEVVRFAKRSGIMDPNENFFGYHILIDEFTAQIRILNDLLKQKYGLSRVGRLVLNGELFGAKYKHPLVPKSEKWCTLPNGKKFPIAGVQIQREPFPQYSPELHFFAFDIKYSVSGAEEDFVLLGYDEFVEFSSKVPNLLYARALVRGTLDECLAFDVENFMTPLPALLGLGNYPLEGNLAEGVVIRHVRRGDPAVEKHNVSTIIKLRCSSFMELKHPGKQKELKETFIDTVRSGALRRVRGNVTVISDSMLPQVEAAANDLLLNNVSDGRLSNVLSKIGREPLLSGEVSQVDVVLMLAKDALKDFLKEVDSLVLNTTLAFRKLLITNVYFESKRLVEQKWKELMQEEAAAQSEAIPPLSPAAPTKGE

The assay addresses RNA-editing ligase 1, mitochondrial (Trypanosoma brucei brucei) (UniProt P86926). Kind of assay: T. brucei editing ligase REL1 blockade – biochemical, FRET fluorescence, triplicate, confirmation (AID 1117282).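 Note: 0% = REL1 with substrate and DMSO and 100% = REL1 plus control inhibitor NSC42067.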 The settings on record: TbREL1 RNA ligation, at 9.66 µM, hits give high values.
Consider `O=c1[nH]c2ccccc2n1C1CCN(C(c2ccccc2)c2nnnn2Cc2ccccc2)CC1` (stereo not drawn), for which the inhibition was 1.44%.

With `CC1CCCCN1Cc1cccnc1` (stereo not drawn), the inhibition was 5.17%.

In the case of `CN1CCN(c2cc(N3CCNCC3)ccc2[N+](=O)[O-])CC1`, the inhibition is 9.79%.

Values taken from PubChem BioAssay AID1117282 (The Scripps Research Institute Molecular Screening Center, 2014).
